Measured values from PubChem BioAssay AID1745845 (National Center for Advancing Translational Sciences (NCATS), 2022).
Where “and” joins values, the source holds several entries; their conditions need not be identical. Equal entries are not always repeated. Screen size: about 360,000 compounds; about 2,600 (0.72%) were called active. Not shown: some 5% with an inconclusive outcome. Calls come from the whole dose curve; as a rule, active = well fitted inhibition curve with a large enough effect; inconclusive = small, poorly fitted or top-dose-only effect; inactive = no such curve, though single readings can be large or run the other way. The entries come from a sample that favours actives as a whole. Where a structure was tested more than once in an assay, its records may differ in their call.

Assay: Primary qHTS for Inhibitors of ATXN expression; note: nearly all actives have a fitted effect of over 55% in size
Conditions: HEK-293 ATXN2-luciferase reporter, luminescence, 24 h; series mostly up to 57 µM
In short: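 ATXN2-luciferase reporter cells (luciferase flanked by upstream and downstream ATXN2 gene portions) were treated 24 h at 37 °C with compounds at up to 57 uM. SteadyGlo luminescence gave expression; GF-AFC fluorescence gave viability.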
Potency is the fitted concentration of half-maximal effect.

Potency, inactive and 31.6 µM (active):
CCCCN(CCCC)CCC(O)c1cc2c(Cl)cc(Cl)cc2c2cc(C(F)(F)F)ccc12 (centres undefined)

Potency, active:
CCCOc1ccc(C(=O)C(CCC(CNCC)C(=O)c2ccc(OCCC)cc2)CNCC)cc1 (centres undefined) 17.8 µM
CN(C)CCNC(=O)c1ccc(Cl)c2cc3ccccc3nc12 8.91 µM
CO[C@@H]1[C@@H](O)[C@H](O)[C@@H](n2c3c(Cl)cccc3c3c4c(c5c6cccc(Cl)c6[nH]c5c32)C(=O)NC4=O)O[C@@H]1CO 0.273 µM
COc1ccccc1OCCNCC(O)COc1cccc2[nH]c3ccccc3c12 (centres undefined) 28.2 µM
Fc1ccc2[nH]c3c(N4CCSCC4)ncnc3c2c1 15.8 µM
C=CCn1c(C)cc(C2=NNC(=NCC)SC2)c1C 0.447 µM
CCCCS(=O)(=O)c1oc(-c2cccs2)nc1S(=O)(=O)c1ccccc1 3.16 µM
Cc1c(Cl)c([N+](=O)[O-])nn1Cc1ccc(C(=O)N/N=C\c2cc(Cl)ccc2O)o1 2.82 µM
CCC(C)Cn1c(O)cc2nn(-c3nc4ccccc4s3)c(=O)c-2c1C (centres undefined) 14.1 µM
CN1CCC[C@@H]1CCO[C@](C)(c1ccccc1)c1ccc(Cl)cc1 25.1 µM
CCCCOc1ccc(CN2C(=O)C(=O)c3cc(Br)cc(C)c32)cc1OC 31.6 µM
O=C(CN1C(=O)c2ccccc2S1(=O)=O)N1CCc2ccccc21 2.51 µM
Fc1ccc2[nH]c3c(N4CCN(Cc5ccc6c(c5)OCO6)CC4)ncnc3c2c1 14.1 µM
O=C(Nc1cccc(-c2cccc(Cl)c2)c1)C1CCN(C2CCC2)CC1 28.2 µM
COc1ccc(Cc2nnc(N/N=C/c3ccccc3O)[nH]c2=O)cc1OC 3.55 µM
Oc1ccc2ccccc2c1N=Nc1nccs1 3.55 µM
Cc1ccc(C(NC(=O)C2CCN(CCOc3ccc(Cl)cc3Cl)CC2)c2ccccn2)cc1 (centres undefined) 28.2 µM
CC1CCCCC1NC(=O)/C(C#N)=C/C=C/c1ccccc1[N+](=O)[O-] (centres undefined) 3.16 µM

Potency, inactive:
CCCOc1cccc(C(=O)Nc2cccc(NC(=O)c3ccc(C(C)(C)C)cc3)c2)c1
CO[C@]1(NC(=O)CSC(F)F)C(=O)N2C(C(=O)O)=C(CSc3nnnn3CCO)CO[C@H]21
COc1ccc(NC(=O)Nc2cccc(-c3noc(C)n3)c2)cc1
Cc1cc(Cl)ccc1-c1nc(NCCN(C)C)nc2ccsc12
CCOc1cc(C=C2C(=O)N(c3ccccc3)N=C2C)cc(Cl)c1OCC(=O)OC
CCCCCCCc1ccc(CCc2cccc(O)c2C(=O)O)cc1
Cc1ccc2[nH]c(=O)c(CN(CC3COCCO3)C(=O)Nc3ccccc3C)cc2c1 (centres undefined)
C=CCn1c(COc2cccc3cccnc23)nnc1SCC(=O)OC
CN(Cc1ccc(F)cc1)C(=O)CN1C(=O)c2ccccc2S1(=O)=O
O=C(CCN1CCN(C/C=C/c2ccccc2)CC1)Nc1ccccc1Cl
CCOC(=O)C1CCN(c2nc3c(S(=O)(=O)c4ccc(CC)cc4)nnn3c3ccc(Cl)cc23)CC1
CCN(CC)c1ccc(C2C(C(N)=O)=C(C)Nc3nc(SCc4ccccc4)nn32)cc1 (centres undefined)
Cn1cc(C(=O)c2ccc(Cl)cc2Cl)cc1C(=O)NN
COc1ccc(CNc2nc(-c3ccccc3)nn2C(=O)c2ccccc2OC)cc1
COc1ccc(C(CCNCc2ccccc2F)c2ccc(F)cc2)cc1 (centres undefined)
O=C(NCCC1=CCCCC1)c1ccc2c(c1)N(Cc1ccccc1F)C(=O)c1ccccc1S2(=O)=O
O=C(NC1CCCC1)C1CCN(C(=O)Nc2cccc(Cl)c2)CC1
COc1ccc(NC(=O)C(=O)NCc2ccco2)cc1
Cc1cc(NC(=O)CCC(=O)N(c2cccc(F)c2)C(C(=O)NC2CCCC2)c2ccncc2)no1 (centres undefined)
COc1cc(Nc2ncc(F)c(Nc3ccc4c(n3)NC(=O)C(C)(C)O4)n2)cc(OC)c1OC
CO[C@H]1C[C@@H]2CC[C@@H](C)[C@@](O)(O2)C(=O)C(=O)N2CCCC[C@@H]2C(=O)O[C@H]([C@@H](C)C[C@@H]2CC[C@H](O)[C@H](OC)C2)CC(=O)[C@H](C)C=C(C)[C@@H](O)[C@@H](OC)C(=O)[C@H](C)C[C@H](C)C=CC=CC=C1C
CSc1nc(-c2ccccc2Cl)nc2c1Cc1c(CO)cnc(C)c1O2
CC(=O)Nc1ccc(S(=O)(=O)N(C)c2nc3ccccc3nc2Cl)cc1
O=C(COc1ccc(Cl)cc1Cl)N/N=C/c1ccccn1
COc1ccccc1CNC(=O)CS(=O)(=O)c1cccc2nsnc12
CC(C)CCNC(=O)CSc1nc2ccccc2nc1Cc1ccc(Cl)cc1
Cn1c(=O)[nH]c(=O)c2c1nc(NCCc1ccccc1)n2Cc1ccc(F)cc1
CC(OC(=O)c1ccc(Cl)cc1O)C(=O)NCCC1=CCCCC1 (centres undefined)
CC[C@]12C=CCN3CC[C@@]4(c5cc([C@@]6(C(=O)OC)C[C@H]7C[C@@H](C(C)(F)F)CN(Cc8c6[nH]c6ccccc86)C7)c(OC)cc5N(C)[C@H]4[C@@](O)(C(=O)OC)[C@H]1OC(C)=O)[C@@H]32
CC(C)(C)NC(=O)NC(=O)COC(=O)Cc1ccc(Cl)cc1Cl
Cc1ccc(C)c(N2CCN(C(=O)C3CCC(CNS(=O)(=O)c4cccs4)CC3)CC2)c1 (centres undefined)
CC(C)C[C@H]1CNC(=O)C(=O)N1C[C@H]1CCCN1C[C@H](Cc1ccc(O)cc1)N1C[C@H](CC(C)C)N(CC2CCCCCC2)C(=O)C1=O
O=C(NCc1ccccc1)C1CCN(S(=O)(=O)c2ccc3[nH]c(=O)ccc3c2)CC1
CC1=C(C(=O)N(C(C)C)C(C)C)CC(CC(=O)NCCCCc2ccccc2)C(=O)N1CCC1=CCCCC1 (centres undefined)
COc1cc(NC(=O)CN2CCN(S(=O)(=O)c3ccc(Br)cc3)CC2)cc(OC)c1
CCCc1c2oc(C(=O)O)cc(=O)c2cc2c(=O)cc(C(=O)O)n(CC)c12
CCc1ccc(OC2(C)CCN(CCOc3ccc(C)cc3)C2)cc1 (centres undefined)
COc1ccc(NC(=O)CCC(=O)Nc2cc(OC)c(NC(=O)c3ccco3)cc2OC)c(OC)c1
COc1ccccc1NC(=O)CC(NCCN(C)C)C(=O)O (centres undefined)
C=C1CCC2[C@](C)(CO)C(O)CC[C@]2(C)C1CC=C1C(=O)OCC1O (some centres undefined)
O=C(Nc1ccc(O)c(-c2nc3ccccc3o2)c1)c1ccc(-c2cccc(Cl)c2)o1
CCOC(=O)c1c(C)[nH]c(C)c1S(=O)(=O)N1CCCC(C(=O)NCc2ccccc2Cl)C1 (centres undefined)
OCCC#Cc1ccc(N2C(c3ccsc3)=Cc3ccc(F)cc3C2c2c[nH]c3ccccc23)cc1 (centres undefined)
CCCCN(CC)C(=S)Nc1ccc2nc3n(c(=O)c2c1)CCCCC3
COc1ccc(CCNC(=O)CCCn2c(=O)c3ccccc3n(Cc3ccc(C)cc3)c2=O)cc1OC
CC(C)Sc1oc(-c2cccs2)nc1S(=O)(=O)c1ccc(Cl)cc1
CSc1nc(-c2ccc(F)cc2)nc2c1Cc1c(CO)cnc(C)c1O2
COc1ccc(CN2C(=O)CC(Cc3ccc(C)cc3)C2=O)cc1OC (centres undefined)
Cc1oc2ccc(O)c(CN3CCOCC3)c2c1C(=O)Nc1cccc(Cl)c1C
COCOCCn1cc(CN2CCS(=O)(=O)N(Cc3ccc(-c4cccc(N(C)C)c4)cc3)C(CC(C)C)C2=O)nn1 (centres undefined)
Cc1nn(Cc2ccccc2Cl)c(C)c1NC(=O)Cn1nc([N+](=O)[O-])c(Cl)c1C
COc1cc(OC)c2ccc(=O)oc2c1C(CCN1CCN(c2ccccc2)CC1)c1ccc2c(c1)OCO2 (centres undefined)
N=C1C(c2nc3ccccc3s2)=C(O)CN1NC(=O)c1ccc([N+](=O)[O-])cc1
Cc1cc(C)c2sc(NC(=O)c3ccc(S(=O)(=O)N4CCCC4)cc3)nc2c1
Cc1ccc(-n2c(SCC(=O)N/N=C/C=C/c3ccccc3[N+](=O)[O-])nc3ccccc3c2=O)cc1
COc1ccc(C2CC(c3ccccc3)=NN2C(=O)COC(=O)COc2ccccc2)cc1 (centres undefined)
O=C(Nc1ccccn1)C1CCN(S(=O)(=O)c2ccccc2)CC1
CC1CCCN(C(=O)CN2C(=O)c3ccccc3S2(=O)=O)C1 (centres undefined)
COc1cccc(CNCCSc2nnnn2C)c1OCc1ccccc1Cl
CCOC(=O)c1ccc(NC(=O)CCn2cnnn2)cc1
COc1cc(NS(=O)(=O)c2cccs2)cc(OC)c1
Cc1ccc(Cl)cc1NC(=O)CN1CCN(S(=O)(=O)N2CCOCC2)CC1
COc1cccc(C(=O)NCC(=O)OCc2cc(=O)n3ccsc3n2)c1
CC=CCC=CCCC(=O)[C@H]1O[C@@H]1C(N)=O
COc1cccc(NC(=O)Cn2c(=O)cc(C)c3c(C)nn(-c4cccc(F)c4)c32)c1
COc1ccc(-c2cc(-c3ccccc3)nc3c2COc2ccc(Cl)cc2-3)cc1
CN(C)C(=O)c1cccc(-c2cnc3sc(NCc4ccc5c(c4)OCO5)nn23)c1
Cc1c2cnn(-c3ccccc3)c(=O)c2c(C)n1C(C)C(=O)Nc1ccc(Br)cc1F (centres undefined)
COc1ccc(OC)c(NC(=O)/C=C/c2ccc(C)o2)c1
Cc1cccn2c(=O)c3cc(C(=O)NC(C)c4ccccc4)c(=N)n(CCCO)c3nc12 (centres undefined)
COc1ccc(CCNS(=O)(=O)c2cccc3cccnc23)cc1OC
Cc1cccc(NC(=O)CSc2nc3c(oc4ccccc43)c(=O)n2-c2ccc(F)cc2)c1
Cc1ccc(-c2nc(S(=O)(=O)c3ccc(C)cc3)c(N3CCCCCC3)o2)cc1
COc1ccc(-n2nc3c(N4CCC(C(=O)NCc5ccccc5)CC4)nnc(C)c3c2C)cc1
CC1(C(=O)NCc2ccco2)Cc2c(-c3ccc4c(c3)OCO4)ccnc2O1 (centres undefined)
